ChEMBL document CHEMBL3988442, “University of Dundee, Small-Polar-MMV Screening Library” (2021)
About 420 (0.61%) of roughly 69,000 compounds showed an effect of 50% or more. This is one part of a sample in which strong results are shown more often than they occur.

molecular target: T1, Histidine--tRNA ligase (Leishmania infantum) (UniProt A4I591); experiment: Leishmania infantum Histidine tRNA synthetase (LdHisRS); assay type: functional; set-up: scale not given: in the data most compounds retested in dose-response had high values; settings: 30 µM
T1 sequence (whole entry): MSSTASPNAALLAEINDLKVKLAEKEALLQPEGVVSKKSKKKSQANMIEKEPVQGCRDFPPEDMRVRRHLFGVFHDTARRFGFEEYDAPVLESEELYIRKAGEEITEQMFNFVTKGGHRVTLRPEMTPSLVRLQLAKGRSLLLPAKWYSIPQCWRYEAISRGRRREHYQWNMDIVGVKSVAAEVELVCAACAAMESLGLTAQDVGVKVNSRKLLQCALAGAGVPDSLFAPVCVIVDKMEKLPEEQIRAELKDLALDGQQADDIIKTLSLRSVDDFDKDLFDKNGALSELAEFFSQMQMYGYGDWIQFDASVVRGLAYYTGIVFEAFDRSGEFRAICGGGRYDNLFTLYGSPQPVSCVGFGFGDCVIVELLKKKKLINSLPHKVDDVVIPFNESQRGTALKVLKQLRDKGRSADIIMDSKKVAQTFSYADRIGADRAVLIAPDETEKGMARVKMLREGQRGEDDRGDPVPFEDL

| Structure (SMILES) | Percent Effect [%] |
| --- | --- |
| CC(c1ccccc1)N1Cc2nc(N(C)C)ncc2C1=O (stereo not given) | 3.54 |
| CC(=O)c1ccc(C(=O)N2C[C@@H]3CC[C@H](C2)N(CC2CCC2)C3)s1 | 19.2 |
| CC(C)C(=O)N1CC[C@H]2N(C)CC[C@@]2(C(=O)Nc2ccccc2)CC1 | 2.7 |
| CCn1nc2c(cc1=O)CN(c1ncnc3ccsc13)CC2 | 58.6 |
| c1cc(-c2ccc3c(c2)CCC32CCN(c3nncs3)CC2)ccn1 | 66.1 |
| CCN1CCO[C@@H]2CN(C(=O)c3ccc4[nH]ccc4c3)CC[C@@H]2C1 | 26 |
| Cc1ccc(CN2CCC[C@@H]3CN(C(=O)c4ccco4)C[C@@H]32)o1 | 15.5 |
| CN(C)S(=O)(=O)N1CC[C@]2(O)CCN(c3cc(C#N)ccn3)C[C@@H]2C1 | 15.7 |
| Cc1cc(N2CCC(CC(N)=O)CC2)nc(-c2ccncc2)n1 | 15.6 |
| CCC1CN(CC(=O)NCCN2CCCCCC2)c2ccccc2S1 (stereo not given) | 51.1 |
| c1cncc(-c2ccc3c(c2)CCC32CCN(Cc3ccco3)CC2)c1 | 44 |
| Cc1ncsc1CN1C[C@@H]2CN(S(C)(=O)=O)CCO[C@@H]2C1 | 20 |
| CCOc1ccc2nc(CN3CCC(CN)C3)ccc2c1 (stereo not given) | 52.2 |
| Cc1noc(CNc2c(N3CCCC3)cccc2N2CCCC2)n1 | 6.67 |
| O=C(c1cccc(F)c1)N1CCN2C[C@H](OCc3cccnc3)C[C@H]2C1 | 9.49 |
| CNC(=O)[C@H]1CO[C@H]2CCN(Cc3ccc4ccccc4n3)C[C@H]2C1 | 10.5 |
| COc1cc(F)c(CN2CCN(CC(C)C)C(=O)C2C)cc1OC (stereo not given) | 10.8 |
| O=S(=O)(c1cccs1)N1CC[C@H]2[C@H]1CCN2CC1CC1 | 3.88 |
| Cc1cccc(CN2C[C@@H]3CN(C(=O)NC(C)C)C[C@@H]3C2=O)c1 | 12.3 |
| CC(=O)N1CCC2(CC1)CC[C@@]1(C(=O)N(C)C)CN(S(C)(=O)=O)C[C@@H]21 | 13.2 |
| Cc1ccnc(N2C[C@@H]3CC[C@H](C2)N(CC2CCC2)C3=O)n1 | 34.4 |
| Cc1ccc(-c2nnc(CN3CCOC(Cn4cncn4)C3)o2)cc1 (stereo not given) | 3.39 |
| O=C(c1ccc[nH]1)N1C[C@H]2CC[C@@H]1CN(c1ncccn1)C2 | 21.7 |
| COc1cc(CCO)c(OC)c2c1OCO2 | 51.7 |
| O=C1[C@H]2CN(S(=O)(=O)C3CC3)C[C@H]2CN1Cc1cccnc1 | 2.74 |
| COCCN1C(=O)CC[C@]12CC[C@@H](NC(=O)c1cnccn1)CC2 | -179 |
| COCCOCC(=O)N1C[C@@H]2CC[C@H](Oc3ccccc3)[C@@H]2C1 | 26.3 |
| CNC(=O)[C@@H]1COC[C@H]2CN(C(=O)c3ccc(C)c(F)c3)C[C@H]21 | 12.3 |

| Structure (SMILES) | Percent Effect [%] |
| --- | --- |
| CN1CCO[C@@H]2CN(C(=O)Cc3cccs3)CC[C@@H]2C1 | 2.73 |
| CCn1nnc2c1C(COCC(=O)N(C)C)CN(Cc1ccco1)C2 (stereo not given) | 50.9 |
| Cc1nnc([C@@H]2CC[C@@H]3[C@@H](CCN3C3CCC3)O2)o1 | 5.26 |
| Cc1cccnc1NC(=O)C1CSc2ncc(C)c(=O)n2C1 (stereo not given) | 20.5 |
| Cc1nc[nH]c1CN1CCN(C(=O)CN2CCCC2)[C@H]2CS(=O)(=O)C[C@H]21 | 15.6 |
| NC(=O)CN(Cc1ccc(Br)cc1)C(=O)c1ccccn1 | 7.29 |
| CCS(=O)(=O)N1CCC2(CC1)CC[C@@]1(C(=O)N(C)C)CN(C(C)=O)C[C@@H]21 | 12.8 |
| CC(C)c1cc(NC(=O)CN2CCc3ccccc3C2)on1 | -2.74 |
| CSc1ccc(C(CN)N2CCc3sccc3C2)cc1 (stereo not given) | 71.4 |
| Cc1nc(C)n(CC2CCCN2Cc2nc(N)c3ccccc3n2)n1 (stereo not given) | 36.5 |
| O=S(=O)(N1CCCC1)N1C[C@@H](c2cccc(F)c2)[C@@H]2NCCCCC[C@H]21 | -7.37 |
| Cc1cccc(CN2C(=O)CO[C@@H]3CN(Cc4cnn(C)c4)C[C@H]32)c1 | 23.1 |
| O=C(NCc1cccs1)[C@]12COC[C@H]1CN(c1ncccn1)C2 | 5.26 |
| Cc1ccsc1C(=O)Nc1cc(Br)c(=O)n(C)c1 | 107 |
| C[C@@H]1C(=O)NC[C@H]2CN(Cc3ccc4c(c3)OCO4)C[C@H]21 | 15.6 |
| Cc1nc(N)cc(N2CCCC(COc3cccc(F)c3)C2)n1 (stereo not given) | 24.1 |
| CC(=O)NCC1CCN(c2cc(C)nc(-c3ccncc3)n2)CC1 | 59.8 |
| COc1cccc(C2CC(=O)Nc3nc(N4CCCCC4)sc32)c1OC (stereo not given) | 120 |
| NC(=O)c1ccc(N2CCCCC2)c(NC(=O)c2ccc(F)cc2F)c1 | 18.3 |
| Cc1cnccc1-c1cnn(CCNC(=O)c2ccccn2)c1C1CC1 | 4.25 |
| COC(=O)CN1N=C(C(=O)N2CCCC2)S(=O)(=O)c2ccccc21 | 12.2 |
| CC(C)CS(=O)(=O)N1C[C@H]2C[C@H](C(=O)N3CCOCC3)[C@@H](C1)O2 | 1.89 |
| COc1ccc(C(NCc2cccc(O)c2)C2CC2)cc1 (stereo not given) | 69.6 |
| CC(=O)N1CCCC1c1cccc(Cc2ccccc2F)n1 (stereo not given) | 0 |
| Cc1nnsc1CN1C[C@@H]2CC[C@H](C1)N(Cc1ccccc1)C2 | 8.33 |
| Cc1cc(C(=O)N2C[C@@H]3CCCO[C@@H]3[C@H](N(C)C(C)C)C2)c(C)[nH]1 | 11.5 |
| COc1cc(CNCCn2cc(C)cn2)cc2c1OCCO2 | 9.17 |
